Hits are enriched below; roughly 2% of the tested compounds scored in any of these assays.
Shn3 3UTR inh = reduces Shn3 3'UTR luciferase signal in osteoblasts; Clone20 osteoblast Shn3 3'UTR firefly luciferase, 24 h; inhibition, % at 12.5 µM; actives 0.52% (n = 360,000);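 active means mean inhibition of at least 75% with every replicate also reaching 75%; inconclusive means mean inhibition at least 75% but some replicate below; inactive means mean inhibition below 75%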;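 further: 0% = median of neutral control wells and 100% = pilot-screen positive control compound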
EWS-Fli block = inhibitors of EWS/Fli oncoprotein transcriptional activity; actives 0.67% (n = 350,000); inhibition, % at 12.6 µM; AID 651661; A673 NR0B1-luciferase reporter, viability-normalised;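 active means mean inhibition of at least 50% after viability correction, with every replicate also passing that limit; inconclusive means mean reaches 50% but only one of two replicates passes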;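 further: firefly luciferase signal divided by Alamar Blue viability fluorescence both relative to DMSO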
PAX8 reporter = lowers PAX8-driven luciferase in RMG-I cells; RMG-I TPO-luciferase reporter, SteadyGlo, 24 h; inhibition, % at 12.6 µM; actives 1.2% (n = 360,000);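 active means mean replicate inhibition at least 60% with every replicate also reaching 60%; inconclusive means only one of the two criteria is met; inactive means mean below 60% and not all replicates reaching 60%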;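 further: luciferase light reporting Pax8 driven TPO promoter activity; plate controls were median of neutral control wells for no effect and mitoxantrone controls for full effect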
CF NFkB block = cystic fibrosis NF-kB activation inhibition | actives 0.86% (n = 360,000) | AID 588850 | KKLEB NF-kB-GFP reporter, PAF-induced, GFP fluorescence overnight | inhibition, % at 5 µM;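 active means at least 50% inhibition at 5 µM, scaled per plate between neutral and stimulator controls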;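 further: PAF is a Pseudomonas aeruginosa culture filtrate used as stimulus; plate controls were PAF-stimulated DMSO wells for no effect and unstimulated DMSO wells for full effect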
LGR2 inh = Drosophila LGR2 receptor signaling inhibition; actives 0.35% (n = 380,000); inhibition, % at 9.99 µM; AID 720647; HEK293 LGR2, CRE-luciferase, bursicon-stimulated, 4 h;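 active means drop in luminescence signal, shown as inhibition above about 50% in the replicate tests, limit read from the data, passing the limit was not always enough; inconclusive means probably only some replicates passing the limit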;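 further: agonist challenge used bursicon conditioned medium at about half maximal strength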
KKLEB cytotox = CF airway cell cytotoxicity counter-screen; activity change (cytotoxicity), % at 5 µM; KKLEB CF airway cells viability, ATPlite luminescence, overnight; active compounds read low; cells stimulated with P. aeruginosa culture filtrate; AID 602141; actives 0.36% (n = 360,000);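 active means corrected activity change at or below -50% at 5 µM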
CF NFkB inh conf = confirmation of cystic fibrosis induced NF-kB inhibitors | shares compounds with CF NFkB block | KKLEB CF airway cells, PAF-induced NF-kB-GFP fluorescence, overnight | inhibition, % at 5 µM | actives 64% (n = 1,300); in the data active means inhibition above about 40%;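 further: stimulus PAF is a Pseudomonas aeruginosa filtrate and not platelet activating factor; plate controls were DMSO wells with stimulus for no effect and unstimulated DMSO wells for full effect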
The depositor's hits bear a star; ? = inconclusive; . = not tested or not shown.

SMILES | Shn3 3UTR inh | EWS-Fli block | PAX8 reporter | CF NFkB block | LGR2 inh | KKLEB cytotox | CF NFkB inh conf
C[C@H]1CN([C@@H](C)CO)C(=O)CCCn2cc(nn2)CO[C@@H]1CN(C)Cc1cccc(C(F)(F)F)c1 | . | 0 | . | . | 4 | . | .
CCOc1ccc(CCN2C(=S)N([C@@H](CC(C)C)CN3CCCC3CN3C(=S)NC[C@@H]3CC(C)C)C[C@@H]2Cc2ccc(O)cc2)cc1 (some centres undefined) | 18 | 12 | -10 | 53* | 4 | -9 | 63*
C[C@H]1Cn2cnc(C(=O)Nc3cccc(Cl)c3)c2C(=O)N1 | 11 | -2 | -18 | 62* | 14 | 14 | 91*
O=C(Nc1cc(F)ccc1F)N[C@@H]1CC[C@@H](CCn2cc(C3CCCC3)nn2)O[C@@H]1CO | . | . | 14 | . | 2 | . | .
C[C@H](CO)N1C[C@H](C)[C@H](CN(C)Cc2ccc(Oc3ccccc3)cc2)Oc2ccc(NC(=O)CCN3CCOCC3)cc2CC1=O | . | 6 | . | . | 19 | . | .
CN1C(=O)c2cc(NC(=O)C3CC3)ccc2OC[C@@H]2O[C@@H](CC(=O)NC3CCC3)CC[C@H]21 | . | -6 | -7 | . | -15 | . | .
COC(=O)N(C)C[C@@H]1OCc2ccccc2-c2c(n(C)c3ccccc23)C(=O)N([C@H](C)CO)C[C@H]1C | . | -6 | . | . | 4 | . | .
Cc1cccc(N=N/C(=C\O)C(=O)c2cccs2)c1 | -1 | -2 | 14 | 26 | -93 | 15 | .
COc1ccccc1NC(=O)N[C@H]1CC[C@@H](CCn2cc(-c3cccnc3)nn2)O[C@@H]1CO | . | 1 | -2 | . | -13 | . | .
CO[C@H]1CN(C)C(=O)c2ccc(NC(=O)C3CCCCC3)cc2OC[C@@H](C)N(Cc2nccs2)C[C@@H]1C | . | 0 | 0 | . | 3 | . | .
C[C@@H]1CN([C@@H](C)CO)C(=O)c2cc(NC(=O)CCC(F)(F)F)ccc2O[C@@H]1CN(C)Cc1ccccc1 | . | 0 | 9 | . | 10 | . | .
O=C(Nc1ccccc1)N1CCCCN2[C@H](CO)[C@H](c3ccc(C#Cc4ccccc4)cc3)[C@@H]2C1 | . | 16 | 35 | . | 4 | . | .
COc1cc(/C=C/C(=O)c2ccc([N+](=O)[O-])o2)ccc1O | 97* | 55* | 59 | 83* | 24 | -21 | 2
COc1ccc(S(=O)(=O)c2c(O)c3ccc(C(=O)Nc4ccccc4Cl)cc3[nH]c2=O)cc1 | -8 | -2 | -1 | 76* | 12 | -19 | 69*
COc1ccc(-c2ccc([C@H]3[C@@H]4C=CCC[C@@]4(C)C(=O)N3Cc3ccccc3)c(F)c2)cc1OC | 37 | 17 | 26 | 53* | 8 | -15 | 33
CC(C)C#Cc1ccc2c(c1)O[C@@H](CN(C)S(C)(=O)=O)[C@@H](C)CN([C@@H](C)CO)S2(=O)=O | . | -17 | . | . | 2 | . | .
C[C@@H]1CCCCO[C@@H](CN(C)Cc2ccc(Cl)c(Cl)c2)[C@@H](C)CN([C@@H](C)CO)C(=O)c2cc(NS(=O)(=O)c3ccc(F)cc3)ccc2O1 | . | 2 | -3 | . | 7 | . | .
C[C@@H]1CN([C@@H](C)CO)S(=O)(=O)c2ccc(-c3ccccc3)cc2O[C@@H]1CN(C)Cc1ccncc1 | . | -4 | . | . | 8 | . | .
O=S(=O)(Nc1ccccc1)c1ccc(-c2cnc(C3CC3)o2)cc1 | 10 | . | 36 | 22 | 12 | -6 | .
NC(=O)c1cc2ccc(O)cc2oc1=Nc1ccccc1 | -29 | . | . | 82* | . | -28 | 83*
CCC1=C(CC2NCCc3ccccc32)CC2c3cc(OC)c(OC)cc3CCN2C1 (centres undefined) | 74 | -1 | 59 | 63* | 70* | -12 | 72*
O=C(Nc1ccc(F)cc1)Nc1nnc(COc2ccccc2F)s1 | 6 | -2 | -3 | 58* | 28 | -24 | 44*
O=C(Cn1ncc(Cl)c(Cl)c1=O)NC1CCCCC1 | 64 | 51* | 54 | 68* | 3 | -20 | 27
COCCNc1nc(Oc2cccc(F)c2)c2sccc2n1 | 3 | 3 | -7 | 33 | -12 | -14 | .
O=C(CCS(=O)(=O)c1ccccc1)N(CCCN1CCOCC1)c1nc2c(F)cccc2s1 | 44 | -36 | -7 | 94* | -31 | -39 | 71*
SMILES | Shn3 3UTR inh | EWS-Fli block | PAX8 reporter | CF NFkB block | LGR2 inh | KKLEB cytotox | CF NFkB inh conf
C[C@H](CO)N1C[C@H](C)[C@@H](CN(C)C(=O)c2ccncc2)OCCCC[C@H](C)Oc2ccc(NC(=O)c3ccncc3)cc2C1=O | . | . | -5 | . | -1 | . | .
CN(C)CCCNC(=O)C[C@H]1C=C[C@H](NS(=O)(=O)c2ccc(F)cc2)[C@@H](CO)O1 | . | -4 | 0 | . | 18 | . | .
N#CC(C#N)=C1SC(=Nc2ccccc2)C(=Nc2ccccc2)N1c1ccccc1 | 37 | -6 | -189 | 67* | -71 | -42 | 79*
Cc1nc(Sc2nnnn2C)c2c3c(sc2n1)CCC3 | 25 | . | . | 52* | . | -3 | 33
COc1ccc(OC)c(N(CCN2C(=O)c3ccccc3C2=O)C(=O)CCl)c1 | 31 | ? | 104* | 62* | 14 | -42 | 99*
O=C(NCc1ccc(F)cc1)C(c1ccccc1)N(C(=O)c1csnn1)c1ccccc1 (centres undefined) | 15 | 4 | 9 | 61* | -4 | 3 | 17
Cc1cc(N2CCN(C)CC2)nc2ccc(NC(=S)N3CCCCC3)cc12 | -36 | -5 | -45 | -18 | -35 | -4 | .
O=C1NC[C@H](Cc2ccccc2)N(C[C@H]2CCCN2C[C@H](Cc2ccccc2)N2C[C@H](Cc3ccccc3)N(CC3CCCCCC3)C(=O)C2=O)C1=O | 6 | 7 | 6 | 56* | 31 | -24 | 20
CCn1c2ccccc2c2cc(/C=N/O)ccc21 | 14 | -5 | -1 | 72* | 27 | -9 | 62*
CC(=O)Nc1ccc2c(c1)C(=Nc1ccccc1)c1ccccc1-2 | 9 | -31 | -16 | -15 | -53 | 9 | .

Assay outcomes from PubChem BioAssay.
